The full data set covers some 7,900 targets. This sample favours those with a hit. About 0.6% of all pairs of compound and target were hits.
Tests used:
Assay in all cases: log2 fold change, soluble protein after heating vs DMSO (PISA); higher = thermal stabilisation; K562 cells, 10 uM, 30 min; active = over 0.2 and 3.5 SD of the protein, either way, in both replicates (recomputed)
[1] = compound: Cc1ccc(NC(=O)c2ccc(CN3CC[C@H](N(C)C)C3)c(C(F)(F)F)c2)cc1Nc1nccc(-c2cncnc2)n1 [bafetinib]
Method in brief: (§1)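 Aliquots of K562 cells (2×10^6 cells/mL) treated with 10 μM compound for 30 min were heated for 3 min over 48°C-58°C. After pooling and extraction in PBS with 0.5% NP-40 at 4°C, soluble protein from a 21,000xg, 90 min spin was quantified by TMTpro 16plex LC-MS/MS with channel sums equalised. Thermal stability is expressed against control samples, from duplicates, as a log2 fold change.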

[2] = compound: Cc1cccc(CC(=O)N2CCc3c2ccc(-c2cn(C)c4ncnc(N)c24)c3F)n1
Method in brief: as §1

[3] = compound: Cc1cn(-c2cc(NC(=O)c3ccc(C)c(Nc4nccc(-c5cccnc5)n4)c3)cc(C(F)(F)F)c2)cn1 [nilotinib]
Method in brief: as §1

[4] = compound: Cc1nc(Nc2n[nH]c3c2CN(C(=O)N[C@H](CN(C)C)c2ccccc2)C3(C)C)c2sccc2n1
Method in brief: as §1

[5] = compound: Cc1nc(Nc2ncc(C(=O)Nc3c(C)cccc3Cl)s2)cc(N2CCN(CCO)CC2)n1 [dasatinib]
Method in brief: as §1

[6] = compound: Cc1ncc(-c2ccnc(Nc3ccc(S(C)(=O)=O)cc3)n2)n1C(C)C
Method in brief: as §1

[7] = compound: Cn1cc(-c2ccc3c(c2)CCN3C(=O)Cc2cccc(C(F)(F)F)c2)c2c(N)ncnc21
Method in brief: as §1

[8] = compound: Cn1cc(-c2ccc3nnc(C(F)(F)c4ccc5ncccc5c4)n3n2)cn1
Method in brief: as §1

[9] = compound: Cn1cncc1[C@@](N)(c1ccc(Cl)cc1)c1ccc2c(c1)c(-c1cccc(Cl)c1)cc(=O)n2C [tipifarnib]
Method in brief: as §1

[10] = compound: FC(F)(F)c1ccc(/C=C/c2nc(COc3ccc(CCCCn4ccnn4)cc3)co2)cc1 [mubritinib]
Method in brief: as §1

[11] = compound: NC(=O)Nc1cc(-c2cccc(F)c2)sc1C(=O)N[C@H]1CCCNC1
Method in brief: as §1

[12] = compound: NC(=O)c1cnc(N[C@@H]2CCCC[C@@H]2N)nc1Nc1cccc(-n2nccn2)c1
Method in brief: as §1

[13] = compound: NC1(c2ccc(-c3nc4ccn5c(=O)[nH]nc5c4cc3-c3ccccc3)cc2)CCC1
Method in brief: as §1

[14] = compound: NCC(=O)Nc1ccc(-n2nc(C(F)(F)F)cc2-c2ccc3c(ccc4ccccc43)c2)cc1
Method in brief: as §1

[15] = compound: Nc1ccccc1NC(=O)c1ccc(CNC(=O)OCc2cccnc2)cc1 [entinostat]
Method in brief: as §1

[16] = compound: O=C(CCCCCCC(=O)Nc1ccccc1)NO [vorinostat]
Method in brief: as §1

[17] = compound: O=C(CCCCCCNC(=O)c1cnc(N(c2ccccc2)c2ccccc2Cl)nc1)NO [citarinostat]
Method in brief: as §1

[18] = compound: O=C(O)c1ccc2c(c1)nc(Nc1cccc(Cl)c1)c1ccncc12 [silmitasertib]
Method in brief: as §1

[19] = compound: O=C1NC(=O)C(c2cnc3ccccn23)=C1c1cn2c3c(cc(F)cc13)CN(C(=O)N1CCCCC1)CC2
Method in brief: as §1

[20] = compound: c1cc(OCCN2CCCCC2)cc(-c2n[nH]c3ccc(-c4nnc[nH]4)cc23)c1
Method in brief: as §1

Measured: log2 fold change

ABCB6 (UniProt Q9NP58)
active: [13] -0.456
inactive: [1] -0.035 | [2] 0.014 | [3] 0.022 | [4] 0.032 | [5] -0.001 | [6] 0.024 | [7] 0 | [8] -0.025 | [9] 0.005 | [10] 0.001 | [11] 0.005 | [12] -0.111 | [14] -0.015 | [15] -0.011 | [16] 0.044 | [17] 0.063 | [18] 0.018 | [19] -0.047 | [20] -0.021

BCAP29 isoform 2 (UniProt Q9UHQ4)
UniProt Q9UHQ4, sequence (Q9UHQ4 whole entry, looked up): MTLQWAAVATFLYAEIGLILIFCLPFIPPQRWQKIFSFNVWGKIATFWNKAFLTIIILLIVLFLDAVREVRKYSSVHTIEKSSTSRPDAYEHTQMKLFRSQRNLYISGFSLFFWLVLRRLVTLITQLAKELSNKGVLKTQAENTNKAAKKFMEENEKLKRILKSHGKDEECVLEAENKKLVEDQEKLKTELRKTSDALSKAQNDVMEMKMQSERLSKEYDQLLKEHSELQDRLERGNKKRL
inactive: [1] -0.159 | [2] -0.027 | [3] -0.002 | [4] 0.035 | [5] 0.154 | [6] -0.018 | [7] 0 | [8] 0.04 | [9] 0.058 | [10] 0.02 | [11] 0.001 | [12] 0.049 | [13] 0.034 | [14] -0.094 | [15] -0.014 | [16] -0.064 | [17] -0.015 | [18] 0.031 | [19] -0.043 | [20] -0.036

BCLAF1 (UniProt Q9NYF8)
inactive: [1] -0.028 | [2] 0.059 | [3] 0.02 | [5] 0.081 | [6] -0.14 | [7] -0.018 | [8] -0.065 | [9] -0.005 | [10] 0.031 | [11] 0.01 | [12] 0.006 | [13] 0.003 | [14] 0.064 | [15] 0.047 | [16] 0.109 | [17] 0.07 | [18] -0.361 | [19] 0.128 | [20] -0.31
active: [4] -0.609

AGPAT5 (UniProt Q9NUQ2)
UniProt Q9NUQ2, sequence (Q9NUQ2 whole entry, looked up): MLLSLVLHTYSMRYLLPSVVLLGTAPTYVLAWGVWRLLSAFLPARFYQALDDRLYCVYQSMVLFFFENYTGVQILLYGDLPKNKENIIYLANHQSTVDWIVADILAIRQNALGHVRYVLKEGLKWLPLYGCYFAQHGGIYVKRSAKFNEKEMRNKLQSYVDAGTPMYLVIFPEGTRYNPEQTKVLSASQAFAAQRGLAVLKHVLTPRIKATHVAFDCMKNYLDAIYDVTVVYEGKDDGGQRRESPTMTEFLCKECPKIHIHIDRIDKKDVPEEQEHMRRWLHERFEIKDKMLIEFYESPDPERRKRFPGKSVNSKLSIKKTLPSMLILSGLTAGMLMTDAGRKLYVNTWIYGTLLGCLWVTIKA
inactive: [1] -0.133 | [2] 0.021 | [3] 0.008 | [4] 0.04 | [5] -0.058 | [6] -0.035 | [7] 0.09 | [8] 0.045 | [9] 0.02 | [10] 0.014 | [11] -0.044 | [12] 0.016 | [13] -0.029 | [14] -0.047 | [15] -0.027 | [16] -0.002 | [17] 0.045 | [18] -0.001 | [19] -0.076 | [20] -0.027

ATP6V1C1 (UniProt P21283)
UniProt P21283, sequence (P21283 whole entry, looked up): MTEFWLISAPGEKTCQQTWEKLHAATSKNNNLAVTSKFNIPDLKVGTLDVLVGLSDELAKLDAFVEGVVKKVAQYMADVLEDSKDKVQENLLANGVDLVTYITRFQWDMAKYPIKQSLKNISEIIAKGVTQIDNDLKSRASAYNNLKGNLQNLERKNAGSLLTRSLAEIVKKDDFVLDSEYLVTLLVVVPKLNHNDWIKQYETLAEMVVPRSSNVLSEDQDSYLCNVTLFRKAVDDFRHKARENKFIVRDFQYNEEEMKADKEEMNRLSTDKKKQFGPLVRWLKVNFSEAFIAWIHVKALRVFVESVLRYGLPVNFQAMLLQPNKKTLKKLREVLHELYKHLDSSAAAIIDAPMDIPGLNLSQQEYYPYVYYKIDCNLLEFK
inactive: [1] -0.083 | [2] 0.063 | [3] -0.137 | [4] -0.191 | [5] -0.045 | [6] 0.115 | [7] -0.083 | [8] -0.105 | [9] 0.03 | [10] 0.083 | [11] -0.015 | [12] -0.135 | [13] -0.173 | [14] -0.09 | [15] 0.062 | [16] 0.039 | [17] 0.008 | [18] 0.03 | [19] 0.025 | [20] -0.103

ATP6V0A2 (UniProt Q9Y487)
UniProt Q9Y487, sequence (Q9Y487 whole entry, looked up): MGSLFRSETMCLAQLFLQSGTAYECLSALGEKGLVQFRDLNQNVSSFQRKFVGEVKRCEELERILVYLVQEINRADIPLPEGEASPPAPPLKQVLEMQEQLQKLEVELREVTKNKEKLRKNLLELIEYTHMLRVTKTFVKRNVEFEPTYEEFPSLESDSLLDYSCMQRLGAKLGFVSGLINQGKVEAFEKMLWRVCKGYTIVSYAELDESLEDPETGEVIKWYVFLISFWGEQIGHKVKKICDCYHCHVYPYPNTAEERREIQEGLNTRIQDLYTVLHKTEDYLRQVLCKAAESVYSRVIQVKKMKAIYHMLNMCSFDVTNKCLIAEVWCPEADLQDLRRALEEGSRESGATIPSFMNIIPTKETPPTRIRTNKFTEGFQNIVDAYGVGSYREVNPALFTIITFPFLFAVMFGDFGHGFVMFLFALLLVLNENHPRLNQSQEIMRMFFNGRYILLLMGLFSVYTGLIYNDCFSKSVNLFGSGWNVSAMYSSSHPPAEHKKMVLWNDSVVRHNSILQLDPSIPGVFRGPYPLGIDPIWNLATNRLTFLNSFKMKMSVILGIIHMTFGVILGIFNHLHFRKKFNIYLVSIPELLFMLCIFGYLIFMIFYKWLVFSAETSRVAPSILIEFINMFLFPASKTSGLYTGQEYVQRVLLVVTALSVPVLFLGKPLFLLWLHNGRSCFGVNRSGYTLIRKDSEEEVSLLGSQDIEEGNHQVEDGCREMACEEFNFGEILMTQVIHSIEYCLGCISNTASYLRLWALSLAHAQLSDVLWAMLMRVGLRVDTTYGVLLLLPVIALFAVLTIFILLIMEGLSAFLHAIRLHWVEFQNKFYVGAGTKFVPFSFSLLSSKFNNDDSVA
inactive: [1] -0.041 | [2] 0.007 | [3] 0.035 | [4] 0.006 | [5] -0.006 | [6] -0.077 | [7] -0.019 | [8] 0.027 | [9] 0.008 | [10] -0.019 | [11] -0.002 | [12] -0.072 | [13] -0.143 | [14] -0.024 | [15] 0.021 | [16] 0 | [17] 0.036 | [18] 0.079 | [19] 0.061 | [20] -0.043

ADH5 (UniProt P11766)
UniProt P11766, sequence (P11766 whole entry, looked up): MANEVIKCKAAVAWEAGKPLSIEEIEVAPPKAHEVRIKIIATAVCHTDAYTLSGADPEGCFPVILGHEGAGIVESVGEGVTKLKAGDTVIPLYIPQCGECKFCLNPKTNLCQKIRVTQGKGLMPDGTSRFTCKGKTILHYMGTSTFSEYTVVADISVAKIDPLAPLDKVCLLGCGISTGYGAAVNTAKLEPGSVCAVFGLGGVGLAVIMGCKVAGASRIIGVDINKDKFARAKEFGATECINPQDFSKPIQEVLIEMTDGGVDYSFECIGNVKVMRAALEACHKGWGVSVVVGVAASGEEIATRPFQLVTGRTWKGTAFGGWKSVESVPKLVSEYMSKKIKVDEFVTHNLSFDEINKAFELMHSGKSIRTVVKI
inactive: [1] -0.009 | [2] 0.006 | [3] -0.013 | [4] 0.023 | [5] 0.036 | [6] 0.013 | [7] 0.021 | [8] -0.006 | [9] -0.029 | [10] 0.028 | [11] 0.024 | [12] 0.002 | [13] -0.006 | [14] 0.021 | [15] -0.031 | [16] -0.013 | [17] 0.015 | [18] -0.026 | [19] -0.03 | [20] -0.016

B4GALT1 (UniProt P15291)
UniProt P15291, sequence (P15291 whole entry, looked up): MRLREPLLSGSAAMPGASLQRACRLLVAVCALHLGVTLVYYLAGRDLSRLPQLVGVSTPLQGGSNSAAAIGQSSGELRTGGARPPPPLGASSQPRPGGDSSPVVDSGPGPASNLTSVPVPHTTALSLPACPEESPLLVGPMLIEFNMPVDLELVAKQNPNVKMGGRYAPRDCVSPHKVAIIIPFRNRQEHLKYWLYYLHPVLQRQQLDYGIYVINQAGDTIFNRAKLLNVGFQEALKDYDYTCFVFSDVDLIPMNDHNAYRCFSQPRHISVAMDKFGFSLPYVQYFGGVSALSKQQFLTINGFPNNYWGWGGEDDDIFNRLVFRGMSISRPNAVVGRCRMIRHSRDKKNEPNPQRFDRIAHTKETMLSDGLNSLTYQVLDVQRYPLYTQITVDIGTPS
inactive: [1] -0.062 | [2] 0.009 | [3] 0.066 | [4] -0.025 | [5] -0.083 | [6] 0.021 | [7] -0.005 | [8] 0.04 | [9] 0.153 | [10] 0.029 | [11] 0.053 | [12] 0.114 | [13] -0.279 | [14] 0.199 | [15] -0.01 | [16] -0.01 | [17] 0 | [18] 0 | [19] -0.039 | [20] -0.027

ANAPC2 (UniProt Q9UJX6)
UniProt Q9UJX6, sequence (Q9UJX6 whole entry, looked up): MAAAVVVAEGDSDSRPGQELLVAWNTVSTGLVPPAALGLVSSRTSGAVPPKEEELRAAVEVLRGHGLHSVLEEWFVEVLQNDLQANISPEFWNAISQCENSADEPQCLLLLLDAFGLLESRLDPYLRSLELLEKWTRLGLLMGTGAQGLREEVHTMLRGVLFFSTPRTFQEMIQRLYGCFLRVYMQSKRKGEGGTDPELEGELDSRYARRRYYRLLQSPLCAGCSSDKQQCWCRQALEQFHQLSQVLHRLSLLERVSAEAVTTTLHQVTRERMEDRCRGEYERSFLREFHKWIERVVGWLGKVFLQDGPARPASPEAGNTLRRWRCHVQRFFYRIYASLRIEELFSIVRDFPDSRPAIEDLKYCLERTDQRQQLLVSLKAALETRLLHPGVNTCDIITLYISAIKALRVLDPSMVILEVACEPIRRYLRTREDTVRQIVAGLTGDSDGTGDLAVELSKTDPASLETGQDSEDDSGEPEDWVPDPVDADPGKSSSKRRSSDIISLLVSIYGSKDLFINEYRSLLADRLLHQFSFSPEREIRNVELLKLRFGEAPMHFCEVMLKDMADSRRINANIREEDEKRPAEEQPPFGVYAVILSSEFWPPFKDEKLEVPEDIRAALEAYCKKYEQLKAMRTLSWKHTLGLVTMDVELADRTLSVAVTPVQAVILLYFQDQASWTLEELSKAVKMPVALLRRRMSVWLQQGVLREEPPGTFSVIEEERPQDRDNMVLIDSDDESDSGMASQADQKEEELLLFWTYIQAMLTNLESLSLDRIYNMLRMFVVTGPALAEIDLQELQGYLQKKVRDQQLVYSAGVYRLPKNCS
inactive: [1] -0.048 | [2] 0.024 | [3] -0.004 | [4] -0.053 | [5] -0.04 | [6] 0.003 | [7] -0.005 | [8] -0.036 | [9] -0.005 | [10] 0.049 | [11] 0.079 | [12] -0.025 | [13] -0.063 | [14] -0.023 | [15] 0.02 | [16] 0.074 | [17] 0.124 | [18] 0.087 | [19] 0.027 | [20] -0.049

ACSL5 isoform 3 (UniProt Q9ULC5)
UniProt Q9ULC5, sequence (Q9ULC5 whole entry, looked up): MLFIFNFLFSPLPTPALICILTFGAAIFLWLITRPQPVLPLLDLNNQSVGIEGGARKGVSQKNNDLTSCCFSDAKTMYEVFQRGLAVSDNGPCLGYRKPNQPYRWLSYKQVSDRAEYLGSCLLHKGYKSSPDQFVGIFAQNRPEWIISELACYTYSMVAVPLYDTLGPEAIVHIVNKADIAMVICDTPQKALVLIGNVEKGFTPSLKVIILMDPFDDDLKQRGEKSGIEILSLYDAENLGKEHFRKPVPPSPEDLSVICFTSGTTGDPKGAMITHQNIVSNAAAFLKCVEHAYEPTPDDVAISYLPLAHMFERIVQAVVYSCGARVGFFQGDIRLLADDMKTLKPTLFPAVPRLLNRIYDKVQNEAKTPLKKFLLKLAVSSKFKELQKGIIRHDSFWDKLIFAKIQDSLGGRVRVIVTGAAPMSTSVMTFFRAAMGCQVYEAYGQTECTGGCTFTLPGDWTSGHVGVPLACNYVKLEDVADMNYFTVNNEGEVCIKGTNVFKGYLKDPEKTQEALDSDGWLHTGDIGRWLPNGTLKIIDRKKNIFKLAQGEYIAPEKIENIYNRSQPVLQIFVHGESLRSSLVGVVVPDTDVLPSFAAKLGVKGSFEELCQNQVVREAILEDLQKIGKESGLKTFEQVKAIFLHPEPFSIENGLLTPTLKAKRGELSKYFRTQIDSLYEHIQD
active: [1] -0.271
inactive: [2] -0.01 | [3] -0.055 | [4] -0.06 | [5] 0.062 | [6] 0.012 | [7] 0.066 | [8] 0.007 | [9] 0.043 | [10] -0.018 | [11] -0.007 | [12] -0.066 | [13] -0.042 | [14] -0.184 | [15] 0.081 | [16] 0.005 | [17] -0.035 | [18] 0.002 | [19] -0.103 | [20] -0.052

AAMP (UniProt Q13685)
inactive: [1] 0.011 | [2] 0.014 | [3] 0.009 | [4] 0.005 | [5] 0.04 | [6] 0.012 | [7] -0.038 | [8] -0.028 | [9] -0.026 | [10] 0.02 | [11] -0.006 | [12] -0.05 | [13] -0.005 | [14] -0.018 | [15] -0.055 | [16] 0.015 | [17] -0.026 | [18] 0.061 | [19] 0.059 | [20] -0.013

AK6 (UniProt Q9Y3D8)
inactive: [1] 0.021 | [2] -0.018 | [3] -0.141 | [4] -0.143 | [5] -0.288 | [6] -0.015 | [7] 0 | [8] 0.025 | [9] -0.144 | [10] -0.114 | [11] -0.034 | [12] -0.072 | [13] -0.043 | [14] -0.138 | [15] 0.145 | [16] 0.074 | [17] 0.103 | [18] 0.058 | [19] -0.051 | [20] -0.009

BRIX1 (UniProt Q8TDN6)
inactive: [1] 0.386 | [2] -0.033 | [3] 0.085 | [4] -0.077 | [5] 0.109 | [6] -0.013 | [7] -0.494 | [8] -0.138 | [9] 0.158 | [10] -0.206 | [11] 0.056 | [12] -0.025 | [13] 0.171 | [14] 0.132 | [15] -0.008 | [16] 0.059 | [17] -0.05 | [18] 0.191 | [19] 0.401 | [20] -0.437

ACP1 isoform 2 (UniProt P24666)
UniProt P24666, sequence (P24666 whole entry, looked up): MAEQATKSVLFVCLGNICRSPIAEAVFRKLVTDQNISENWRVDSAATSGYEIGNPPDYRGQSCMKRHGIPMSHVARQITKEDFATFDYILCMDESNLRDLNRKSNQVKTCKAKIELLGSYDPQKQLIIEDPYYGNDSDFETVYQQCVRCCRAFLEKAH
inactive: [1] 0.037 | [2] 0.036 | [3] 0.039 | [4] -0.063 | [5] -0.126 | [6] -0.049 | [7] -0.044 | [8] 0.022 | [9] -0.146 | [10] 0.042 | [11] 0.048 | [12] -0.018 | [13] -0.086 | [14] -0.041 | [15] 0.041 | [16] 0.159 | [17] 0.005 | [18] -0.005 | [19] -0.149 | [20] -0.044

ACSL4 (UniProt O60488)
UniProt O60488, sequence (O60488 whole entry, looked up): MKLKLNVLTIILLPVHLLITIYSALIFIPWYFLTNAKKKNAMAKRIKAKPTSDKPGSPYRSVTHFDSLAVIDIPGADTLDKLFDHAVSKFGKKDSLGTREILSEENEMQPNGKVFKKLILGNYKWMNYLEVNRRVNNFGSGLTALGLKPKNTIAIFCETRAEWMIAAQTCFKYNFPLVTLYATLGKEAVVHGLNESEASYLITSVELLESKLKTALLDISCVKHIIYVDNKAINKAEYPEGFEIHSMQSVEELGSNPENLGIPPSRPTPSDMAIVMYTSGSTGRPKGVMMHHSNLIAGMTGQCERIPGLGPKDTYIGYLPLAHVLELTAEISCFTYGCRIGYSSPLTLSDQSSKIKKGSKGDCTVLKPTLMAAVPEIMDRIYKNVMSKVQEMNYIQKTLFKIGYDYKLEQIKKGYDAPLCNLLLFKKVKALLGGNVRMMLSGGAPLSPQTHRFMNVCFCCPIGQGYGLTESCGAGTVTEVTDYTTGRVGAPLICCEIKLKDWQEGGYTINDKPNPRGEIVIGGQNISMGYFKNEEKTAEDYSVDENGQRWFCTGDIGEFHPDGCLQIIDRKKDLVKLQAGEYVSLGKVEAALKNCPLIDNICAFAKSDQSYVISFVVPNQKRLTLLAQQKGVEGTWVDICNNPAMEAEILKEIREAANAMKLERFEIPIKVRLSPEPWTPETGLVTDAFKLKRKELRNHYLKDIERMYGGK
inactive: [1] -0.021 | [2] -0.014 | [3] -0.027 | [4] -0.063 | [5] -0.222 | [6] 0.087 | [7] 0.05 | [8] 0.115 | [9] -0.134 | [10] -0.078 | [11] -0.087 | [12] -0.097 | [13] -0.057 | [14] -0.023 | [15] 0.081 | [16] 0.029 | [17] 0.044 | [18] 0.149 | [19] 0.003 | [20] 0.017

AKAP8 (UniProt O43823)
inactive: [1] -0.051 | [2] -0.008 | [3] -0.001 | [4] -0.044 | [5] -0.155 | [6] -0.042 | [7] -0.007 | [8] -0.049 | [9] 0.022 | [10] 0.028 | [11] -0.043 | [12] -0.037 | [13] 0.023 | [14] -0.012 | [15] -0.024 | [16] 0.01 | [17] 0.002 | [18] -0.13 | [19] -0.1 | [20] -0.043
